Measurements as given in PubChem BioAssay (NCI).
About 83,000 compounds went through this panel and 20% of them were active in at least one assay; those are over-represented in the sample as a whole.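 Interpretation: 100, growth as untreated; towards 0, rising growth inhibition; 0, no net growth; 0 to -100, cell death. Compounds scoring below 10 were considered active.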 Calls of active or inactive are those of the source.

Key:
Test in all cases: NCI-60 one-dose screen, 48 h (100 = growth as untreated, 0 = no growth, -100 = all killed)
Conditions in all cases: 10 µM unless noted
DU-145 prostate = test system: DU-145 prostate
K-562 leukemia = test system: K-562 leukemia
MALME-3M melanoma = test system: MALME-3M melanoma
MDA-MB-231 breast = test system: MDA-MB-231 breast
RXF 393 renal = test system: RXF 393 renal
SF-268 CNS = test system: SF-268 CNS
SF-295 CNS = test system: SF-295 CNS
SF-539 CNS = test system: SF-539 CNS
UACC-257 melanoma = test system: UACC-257 melanoma
M14 melanoma = test system: M14 melanoma

Measured: growth

COc1c(C(=O)Nc2ccc(C)c(Br)c2)ccc2ccccc12
inactive: DU-145 prostate 96.8% | K-562 leukemia 41.9% | MALME-3M melanoma 84.4% | MDA-MB-231 breast 104% | RXF 393 renal 81.1% | SF-268 CNS 96.5% | SF-295 CNS 90.6% | SF-539 CNS 92.2% | UACC-257 melanoma 98.3% | M14 melanoma 81.1%

Nc1nc2ccccc2c2c1S(=O)(=O)c1ccc(Cl)cc1C2=O
active: MALME-3M melanoma -21%
inactive: DU-145 prostate 26.3% | K-562 leukemia 11.5% | MDA-MB-231 breast 17.5% | RXF 393 renal 10.2% | SF-268 CNS 24.4% | SF-295 CNS 31.8% | SF-539 CNS 11.2% | UACC-257 melanoma 24.7% | M14 melanoma 17.8%

Clc1ccc2c(c1)C(c1c[nH]c3ccccc13)(c1c[nH]c3ccccc13)CCO2
inactive: DU-145 prostate 88% | K-562 leukemia 73.1% | MALME-3M melanoma 106% | MDA-MB-231 breast 55.5% | RXF 393 renal 95.6% | SF-268 CNS 71.5% | SF-295 CNS 70% | SF-539 CNS 95.4% | UACC-257 melanoma 38.1% | M14 melanoma 69%

C#Cc1c2c(c(OC)c3c1OCO3)[C@H]([C@H]1OC(=O)c3c1ccc(OC)c3OC)N(C)CC2
inactive: DU-145 prostate 95.1% | K-562 leukemia 31.2% | MALME-3M melanoma 69.9% | MDA-MB-231 breast 87.5% | RXF 393 renal 92.3% | SF-268 CNS 90.4% | SF-295 CNS 77.7% | SF-539 CNS 96.3% | UACC-257 melanoma 82.8% | M14 melanoma 71.4%

C[PH+](c1nc2ccccc2nc1[PH+](C)C(C)(C)C)C(C)(C)C.C[PH+](c1nc2ccccc2nc1[PH+](C)C(C)(C)C)C(C)(C)C.[Au+].[Cl-] (stereo not given)
active: DU-145 prostate -99.5% | K-562 leukemia 1.72% | MALME-3M melanoma -67.1% | MDA-MB-231 breast -90.3% | RXF 393 renal -87.9% | SF-268 CNS -91% | SF-295 CNS -88% | SF-539 CNS -91.6% | UACC-257 melanoma -88.3% | M14 melanoma -100%

N#C/C(=C\c1c(-c2ccccc2)[nH]c2ccccc12)C(N)=O
inactive: DU-145 prostate 108% | K-562 leukemia 24% | MALME-3M melanoma 93% | MDA-MB-231 breast 71.6% | RXF 393 renal 122% | SF-268 CNS 97.3% | SF-295 CNS 99.7% | SF-539 CNS 71% | UACC-257 melanoma 105% | M14 melanoma 68.9%

Cc1c(-c2ccc(O)cc2)n(Cc2ccc(OCCN3CCCCCC3)cc2)c2ccc(O)cc12
inactive: DU-145 prostate 87% | MALME-3M melanoma 69.5% | MDA-MB-231 breast 82.3% | RXF 393 renal 49.9% | SF-268 CNS 74.2% | SF-295 CNS 99.1% | SF-539 CNS 61.7% | UACC-257 melanoma 81.6% | M14 melanoma 63.5%
active: K-562 leukemia -6.6%

COc1ccc(C2=C(Nc3ccc(C(=O)Nc4ccccc4)cc3)C(=O)N(C)C2=O)cc1
inactive: DU-145 prostate 98% | K-562 leukemia 81.5% | MALME-3M melanoma 93.7% | MDA-MB-231 breast 83.2% | RXF 393 renal 105% | SF-268 CNS 97.1% | SF-295 CNS 98.9% | SF-539 CNS 97.6% | UACC-257 melanoma 87.6% | M14 melanoma 99.9%

COc1ccc(Nc2nnc(-c3ccc(OC)c(OC)c3)o2)cc1
inactive: DU-145 prostate 90.9% | K-562 leukemia 80.2% | MALME-3M melanoma 106% | MDA-MB-231 breast 55.7% | RXF 393 renal 102% | SF-268 CNS 80.8% | SF-295 CNS 101% | SF-539 CNS 92.1% | UACC-257 melanoma 102% | M14 melanoma 100%

O=C(/C=C/c1ccco1)Nc1ncc(Cc2cccc(C(F)(F)F)c2)s1
active: K-562 leukemia 4.59% | MALME-3M melanoma 5.43% | RXF 393 renal -8.57% | SF-295 CNS -20.5% | SF-539 CNS -39.8% | M14 melanoma -10.2%
inactive: DU-145 prostate 10.5% | MDA-MB-231 breast 25.5% | SF-268 CNS 33.2% | UACC-257 melanoma 25.4%

N=C(N)c1ccc(-c2ccc(-c3ccccc3)o2)cc1
active: DU-145 prostate -11.2% | K-562 leukemia -33.2% | MALME-3M melanoma -81.5% | MDA-MB-231 breast -58.2% | RXF 393 renal -76.3% | SF-268 CNS -31.1% | SF-295 CNS -70.4% | SF-539 CNS -83.7% | UACC-257 melanoma -72.4% | M14 melanoma -91.3%

O=c1scc(-c2ccc(C(F)(F)F)cc2)s1
inactive: DU-145 prostate 110% | K-562 leukemia 99.9% | MALME-3M melanoma 115% | MDA-MB-231 breast 104% | RXF 393 renal 87.4% | SF-268 CNS 100% | SF-295 CNS 85.6% | SF-539 CNS 111% | UACC-257 melanoma 82.9% | M14 melanoma 104%

CCOC(=O)Cc1cnc(N/N=C(\C)c2cc3ccccc3o2)s1
inactive: DU-145 prostate 113% | K-562 leukemia 98.5% | MALME-3M melanoma 91.8% | MDA-MB-231 breast 91.4% | RXF 393 renal 107% | SF-268 CNS 98.8% | SF-295 CNS 104% | SF-539 CNS 107% | UACC-257 melanoma 98.2% | M14 melanoma 98.2%

CC(=O)/C(=C\c1c(-c2ccccc2)[nH]c2ccccc12)S(C)(=O)=O
inactive: DU-145 prostate 13.2% | MALME-3M melanoma 32.9% | MDA-MB-231 breast 32.3% | SF-268 CNS 41.6% | UACC-257 melanoma 59.8%
active: K-562 leukemia -25.7% | RXF 393 renal -5.08% | SF-295 CNS 3.77% | SF-539 CNS -34.8% | M14 melanoma 3.01%

COc1ccc(-c2ccc(=O)oc2-c2cc(OC)c(OC)c(OC)c2)cc1O
active: DU-145 prostate -53.4% | K-562 leukemia -25.7% | RXF 393 renal 3.35% | SF-268 CNS 5.78% | SF-295 CNS -21.7% | SF-539 CNS -19.2% | M14 melanoma -32.6%
inactive: MALME-3M melanoma 54.1% | MDA-MB-231 breast 15.9% | UACC-257 melanoma 25.1%

O=S(=O)(NCCNc1nccc(-c2c(-c3ccc(F)c(O)c3)nc3sccn23)n1)c1ccc(O)cc1
inactive: DU-145 prostate 43.8% | K-562 leukemia 28.9% | MALME-3M melanoma 31% | MDA-MB-231 breast 45.6% | RXF 393 renal 25.8% | SF-268 CNS 37% | SF-295 CNS 60.2% | SF-539 CNS 81.2% | UACC-257 melanoma 58.9% | M14 melanoma 27.2%

O=C1Nc2ccccc2/C1=C/c1cccn1CCCCn1c2ccccc2c(=O)c2ccccc21
inactive: DU-145 prostate 94.2% | K-562 leukemia 59.5% | MALME-3M melanoma 91.9% | MDA-MB-231 breast 64.7% | RXF 393 renal 88.1% | SF-268 CNS 83.1% | SF-295 CNS 101% | SF-539 CNS 93% | UACC-257 melanoma 105% | M14 melanoma 85.1%
